This is a sample that favours compounds with a hit; in the whole collection about 10% have one here.
Lamin A splicing: qHTS Assay for Modulators of Lamin A Splicing. 200,000 tested, 0.01% active. AID 1487, 2009. Potency, µM (highest dose often 46.1 µM), usual class: inhibitors. HeLa LMNA splicing GFP/RFP minigene ratio, 48 h; active means well fitted inhibition curve with a large enough effect in the signal ratio, with a control signal flat, not every such curve was filed as active; inconclusive means small, poorly fitted or top-dose-only effect, or effect the other way, or a change in a side signal; the % refers to the signal ratio
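S3 HeLa cells stably expressing lamin A-EGFP splicing minigene plus DsRed2, 600 cells/well, 48 h compound exposure at 37C. Laser-scanning cytometry; analysed as GFP (500-530 nm)/RFP (575-640 nm) total intensity ratio; 0.5% DMSO vehicle.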
ALDH1A1 inh: qHTS Assay for Inhibitors of Aldehyde Dehydrogenase 1 (ALDH1A1). Purified ALDH1A1, NADH fluorescence, propionaldehyde substrate. Aldehyde dehydrogenase 1A1 (Homo sapiens), P00352. 220,000 tested, 7.3% active. Potency, µM (highest dose often 75.3 µM), actives largely listed as inhibitors. AID 1030, 2008
Target sequence (P00352 whole entry, looked up): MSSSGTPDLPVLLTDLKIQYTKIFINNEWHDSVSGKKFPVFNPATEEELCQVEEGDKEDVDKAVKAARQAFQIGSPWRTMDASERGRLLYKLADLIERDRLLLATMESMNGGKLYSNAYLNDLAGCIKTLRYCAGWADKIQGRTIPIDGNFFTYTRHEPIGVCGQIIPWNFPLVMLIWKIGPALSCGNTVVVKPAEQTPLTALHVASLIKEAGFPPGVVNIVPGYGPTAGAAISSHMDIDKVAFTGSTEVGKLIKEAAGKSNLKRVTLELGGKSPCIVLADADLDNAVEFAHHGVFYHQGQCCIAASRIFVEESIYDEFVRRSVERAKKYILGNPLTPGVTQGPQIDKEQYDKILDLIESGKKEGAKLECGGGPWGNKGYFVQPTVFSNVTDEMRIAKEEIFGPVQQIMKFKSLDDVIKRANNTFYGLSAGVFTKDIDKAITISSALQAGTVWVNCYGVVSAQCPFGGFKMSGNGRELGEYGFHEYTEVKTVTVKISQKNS
PNC assembly inh: High Content Assay for Compounds that inhibit the Assembly of the Perinucleolar Compartment | PC3M PTB-GFP, PNC prevalence imaging, 16 h; active compounds read low | activity change (PNC), negative = inhibition, % at 10 µM | 140,000 tested, 3.1% active | AID 2417, 2010;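 active means readout at or below -70, meaning at least 70% loss of cells showing the perinucleolar compartment, a nuclear body marking cancer cells; inconclusive means readout between -30 and a set limit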
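PC3M cells stably expressing PTB-GFP, 750–1000 cells/well, treated 16 h at 37 °C with compound (23 nl of library stock), in duplicate. After paraformaldehyde fixation and Hoechst stain, imaged at 20x; PNC prevalence scored by image analysis.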
ALOX12 inhib: qHTS Assay for Inhibitors of 12-hLO (12-human lipoxygenase) | purified 12-hLO, xylenol orange hydroperoxide absorbance | Potency, µM (doses to about 57.1 µM), hits mostly inhibitors | 150,000 tested, 0.12% active; active means well fitted inhibition curve with a large enough effect; inconclusive means small, poorly fitted or top-dose-only effect; further: nearly all actives have a fitted effect of over 55% in size
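Lipoxygenase turnover measured by absorbance at 573 and 405 nm after Fe-XO development. Human 12hLO 150 nM, arachidonate 40 uM, pH 7.0 Hepes buffer with detergent; 15 min compound preincubation, 30 min reaction.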
HPGD block: qHTS Assay for Inhibitors of HPGD (15-Hydroxyprostaglandin Dehydrogenase) | purified HPGD, NADH fluorescence kinetic, PGE2 substrate | Potency, µM, usual class: inhibitors | 150,000 tested, 4.3% active
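20 nM HPGD preincubated 15 min at room temperature with compound in 50 mM Tris-HCl pH 8, 0.01% Tween 20. Started with 1 mM NAD+ and 30 uM prostaglandin E2; NADH fluorescence (360/450 nm) read 5 times over 30-s intervals, last minus first.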
Hits are given with their value; [ ] = remark or other dose. Unless noted, the call rests on the fitted dose curve; in most records, active means well fitted inhibition curve with a large enough effect (not every such curve was filed as active); inconclusive means small, poorly fitted or top-dose-only effect, or another doubt; inactive means no such curve, though single readings can be large or run the other way.

For O=C(c1cccc(F)c1)N1CCC[C@@]2(CCN(Cc3ccncc3)C2)C1 the results were ALDH1A1 inh inconclusive, ALOX12 inhib inactive and HPGD block inconclusive.
`C[C@H](NS(=O)(=O)c1ccccc1)C(=O)OCC(=O)NC(=O)Nc1ccc2c(c1)OCCO2` gave Lamin A splicing inactive, ALDH1A1 inh 14µM, PNC assembly inh inactive, ALOX12 inhib inactive and HPGD block inactive.
For CCCCCCC(=O)N1CCC(c2nc3c(nnn3Cc3ccccc3Cl)c(=O)[nH]2)CC1 the results were Lamin A splicing inconclusive, ALDH1A1 inh inconclusive, PNC assembly inh inconclusive, ALOX12 inhib inactive and HPGD block 20µM.
`CCOC(=O)c1c(N)sc(=S)c2c1CCC2` gave Lamin A splicing inactive, ALDH1A1 inh 32µM, PNC assembly inh inconclusive, ALOX12 inhib inactive and HPGD block inconclusive.
N#Cc1cc(C(=O)c2cc(F)ccc2O)cn(-c2nccs2)c1=O was read as Lamin A splicing inconclusive, ALDH1A1 inh inconclusive, PNC assembly inh inactive, ALOX12 inhib inactive and HPGD block 11µM.
`CN(C)C(=O)c1c(NC(=O)c2ccco2)sc2c1CCCCC2` gave Lamin A splicing inactive, ALDH1A1 inh inconclusive, PNC assembly inh inactive, ALOX12 inhib inactive and HPGD block inactive.
For COc1cc2cccc(OC)c(=O)c2c(O)c1OC the results were Lamin A splicing inactive, ALDH1A1 inh inactive, PNC assembly inh inactive, ALOX12 inhib inactive and HPGD block inactive.
For COc1cnc(-c2ccccn2)nc1Sc1ccc(Cl)cc1 the results were Lamin A splicing inconclusive, ALDH1A1 inh inactive, PNC assembly inh inactive, ALOX12 inhib inactive and HPGD block inactive.
Screening CCC(C)(C(=O)NC1CCCCC1)N(C)C(=O)c1ccccn1 (configuration not stated) returned Lamin A splicing inactive, ALDH1A1 inh inactive, PNC assembly inh -106, ALOX12 inhib inactive and HPGD block inactive.
Screening CCOc1cccc(N2C(=O)CC(N(CCc3ccc(OC)c(OC)c3)C(=O)CC)C2=O)c1 (configuration not stated) returned Lamin A splicing inactive, ALDH1A1 inh inactive, PNC assembly inh inconclusive, ALOX12 inhib inactive and HPGD block inactive.
`COc1ccc(C(=O)NCCn2ccc3ccccc32)cc1` gave Lamin A splicing inactive, ALDH1A1 inh inconclusive, PNC assembly inh inconclusive, ALOX12 inhib inactive and HPGD block inactive.
O=S(=O)(NCc1ccco1)c1cnc(Cl)c(Br)c1 was read as Lamin A splicing inactive, ALDH1A1 inh 22µM, PNC assembly inh inactive, ALOX12 inhib inactive and HPGD block inactive.
O=C1N/C(=C\c2nc3ccccc3s2)c2ccccc21 was read as ALDH1A1 inh inactive.
Screening COc1cc(C)cc2c(-c3c(O)cc(O)c4c3C[C@H](C)N[C@@H]4C)cc(-c3cc(-c4c(O)cc(O)c5c4C[C@H](C)N[C@@H]5C)c4cc(C)cc(OC)c4c3O)c(O)c12 returned ALDH1A1 inh inconclusive, ALOX12 inhib inactive[11.4 µM] and HPGD block inactive.
COc1ccc(-c2cc(C(F)(F)F)nc(S(C)(=O)=O)n2)cc1 was read as Lamin A splicing inactive, ALDH1A1 inh inconclusive, PNC assembly inh inactive, ALOX12 inhib inactive and HPGD block inconclusive.
O=C(c1ccco1)N1N=C(C2CCCCC2)CC1(O)C(F)(F)F (configuration not stated) was read as Lamin A splicing inactive and ALDH1A1 inh 6.3µM.
Screening O=C(CSC1=NCCS1)NC(NC(=O)CSC1=NCCS1)c1ccccc1 returned Lamin A splicing inconclusive and ALDH1A1 inh inactive.
`COc1ccc(-c2c(C#N)c(SCC(N)=O)nc3c2CCCC3)cc1` gave Lamin A splicing inactive, ALDH1A1 inh inconclusive, PNC assembly inh inactive, ALOX12 inhib inactive and HPGD block inactive.
For CC(C)NC(=S)N=Nc1c(O)[nH]c2ccc([N+](=O)[O-])cc12 the results were Lamin A splicing inconclusive and ALDH1A1 inh 10µM.
`CN(c1ccc(C(=O)NC2CC2)cc1)S(=O)(=O)c1ccccc1` gave Lamin A splicing inactive, ALDH1A1 inh inactive, PNC assembly inh inactive, ALOX12 inhib inactive and HPGD block 12.6µM.
Cc1ccc(N(Cc2cccs2)C(=O)C(C)Oc2ccc(Cl)c(C)c2)cc1 (configuration not stated) was read as Lamin A splicing inactive.
Screening Cc1ccc(-c2n[nH]c(=S)n2/N=C/c2cccn2C)cc1 returned Lamin A splicing inactive, ALDH1A1 inh inactive, PNC assembly inh inactive, ALOX12 inhib inactive and HPGD block 8.9µM.
